High-throughput results deposited in PubChem by several laboratories.
PvdQ acylase – blocks Pseudomonas aeruginosa PvdQ acylase activity; purified PvdQ acylase, fluorescence plate reader; inhibition, % at 10 µM; 340,000 tested, 0.063% active; AID 488965; in the data active = inhibition above about 30%, passing the limit was not always enough
HTR5A inv ag – inverse agonist of human HTR5A in OPRM1-OPRD1 counter-screen; P47898; HTR5A cell line, luminescence, inverse agonism; inhibition, % at 9.3 µM; 340,000 tested, 0.083% active; in the data active = inhibition mostly above about 23%, no sharp cut-off; inactive = mostly below about 18%
Target sequence (P47898 whole entry, looked up): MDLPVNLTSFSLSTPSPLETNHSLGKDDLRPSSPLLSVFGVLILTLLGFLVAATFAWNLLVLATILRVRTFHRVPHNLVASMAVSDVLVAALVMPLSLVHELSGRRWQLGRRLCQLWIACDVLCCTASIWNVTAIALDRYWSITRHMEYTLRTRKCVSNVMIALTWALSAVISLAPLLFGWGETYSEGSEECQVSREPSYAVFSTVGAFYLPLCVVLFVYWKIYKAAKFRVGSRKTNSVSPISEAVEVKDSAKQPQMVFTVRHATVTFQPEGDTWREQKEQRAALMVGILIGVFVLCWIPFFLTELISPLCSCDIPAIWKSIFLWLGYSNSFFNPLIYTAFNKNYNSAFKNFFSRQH
HTR5A ag – activates human HTR5A in OPRM1-OPRD1 agonist counter-screen. 340,000 tested, 0.61% active. HTR5A agonist assay, luminescence, cell-based. AID 504692. activation, % at 9.3 µM; in the data active = activation mostly above about 9.5%, no sharp cut-off; inactive = mostly below about 7.6%
OPRM1-OPRD1 inv – inverse agonist of human OPRM1-OPRD1 heterodimerization; P35372+P41143; cell-based MOR-DOR heterodimer luminescence, inverse agonism; inhibition, % at 9.3 µM; 340,000 tested, 0.21% active; AID 504357; in the data active = inhibition above about 22%, passing the limit was not always enough
MOR-DOR ag-1 – OPRM1-OPRD1 heterodimerization agonism; cells, luminescence; activation, % at 9.3 µM; AID 504326; 340,000 tested, 0.3% active; P35372+P41143
CR mimetic SO – yeast age-related superoxide inhibition as caloric restriction mimetic; S. cerevisiae aged cells, superoxide DHE fluorescence; active compounds read low; superoxide response (% of plate mean), % at 10 µM; 330,000 tested, 0.18% active;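 active = superoxide response under a set limit, about three screen SD below normal, cut at about 65% in these data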;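 also: yeast aged for seven days with compound at 30 °C before DHE staining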
MOR-DOR ag-2 – opioid heterodimer agonism, HTR5A counter-screen; U2OS counter-screen cells, complementation luminescence, 3 h; activation, % at 9.3 µM; 800 tested, 13% active; shares compounds with HTR5A ag; AID 504913
HTR5A ag conf – confirmation of human HTR5A agonists; HTR5A agonist cell assay, luminescence; activation, % at 9.3 µM; shares compounds with HTR5A ag; AID 504915; 800 tested, 17% active; in the data active = activation above about 17%
Large screens that a line does not name were inactive (follow-up assays come after a bar, where shown). Most compounds without a hit are left out; they make up all but 1.3% or so of the library. Rule as the data show it, unless noted: active = activation above about 18%; inactive = the rest.

COc1ccccc1CNC(=O)CN1C(=O)NC2(CCCCCC2)C1=O	none
COc1cc(C#Cc2c(-c3cncn3C)n(C)c3ccc(-c4cnc(N5CCOCC5)nc4)cc23)cc(OC)c1	none
CCOc1ccccc1Nc1cc(C)nc2ccc(C)cc12	none
Cc1ccc(S(=O)(=O)NCc2ccc(C(=O)NC3CCC(O)CC3)cc2)cc1C (stereo unspecified)	none
O=C(OCCC12CC3CC(CC(C3)C1)C2)c1ccc(NCc2cc(O)ccc2O)cc1	HTR5A ag 15 (no result: CR mimetic SO) | MOR-DOR ag-2 inactive | HTR5A ag conf inactive
COc1ccccc1N1CCN(C(=O)c2noc(C)c2[N+](=O)[O-])CC1	none
COc1cc(CN2CCN(Cc3ccc([N+](=O)[O-])cc3)CC2)c([N+](=O)[O-])cc1OC	HTR5A ag 15 | MOR-DOR ag-2 inactive | HTR5A ag conf inactive
CCn1c(=NC(=O)c2ccco2)sc2cccc(F)c21	HTR5A ag 20 | MOR-DOR ag-2 inactive | HTR5A ag conf inactive
O=C(NC1CCCCC1)c1cc2ccccc2cc1O	HTR5A ag 17.3 | MOR-DOR ag-2 inactive | HTR5A ag conf inactive
CCN1CC(C)(C)N(C(=O)c2ccccc2)CC1(C)C	none (no result: CR mimetic SO)
CCOC(=O)N1CCN(C(=O)CSc2ccc3nnc(CCNC(=O)c4ccccc4)n3n2)CC1	none
Cc1nc(SCC(=O)N(C)C2CCS(=O)(=O)C2)c(C#N)c(C)c1C (stereo unspecified)	none
CC(C)=C1SC(N2CCN(c3cccc(Cl)c3)CC2)=NC1=O	HTR5A ag 14.3 | MOR-DOR ag-2 34.6 | HTR5A ag conf inactive
CC1(C)CC(=O)C(C2(O)C(=O)N(Cc3ccccc3)c3ccccc32)CO1 (stereo unspecified)	none
CCOC(=O)c1c(C)[nH]c(C(=O)CSc2ccc(Cl)cc2)c1C	HTR5A ag 15 | MOR-DOR ag-2 inactive | HTR5A ag conf inactive
CCCCCCCCCCn1c2c(c(=N)c3c1CCC3)CCC2	HTR5A ag 34.5 | MOR-DOR ag-2 inactive | HTR5A ag conf inactive
CCn1cc([N+](=O)[O-])c(C(=O)N2CCCC2)n1	none (no result: CR mimetic SO)
C/C(=N/Nc1ccc([N+](=O)[O-])cc1)c1ccc(C)cc1C	none
CCCCNc1c(-c2cccc(-c3cc(C(C)=O)cs3)c2)nc2cc(C)ccn12	HTR5A ag 24 | MOR-DOR ag-2 inactive | HTR5A ag conf inactive
Nc1c(C(=O)Nc2ccc(S(=O)(=O)N3CCCC3)cc2)sc2nc3ccc(OC(F)(F)F)cc3cc12	HTR5A ag 15 | MOR-DOR ag-2 24 | HTR5A ag conf inactive
N#CC1(NC(=O)CSc2nnc(-c3ccccc3F)n2N)CCCCC1	none
C/C=C/C=[N+](\[O-])C(C)/C(=N/O)c1ccc(F)cc1 (stereo unspecified)	HTR5A ag 17 | MOR-DOR ag-2 inactive | HTR5A ag conf inactive
CCCCCCCCCn1c2c(c(=N)c3c1CCC3)CCCC2	none (no result: HTR5A inv ag, HTR5A ag, OPRM1-OPRD1 inv, MOR-DOR ag-1, CR mimetic SO)
CC(C(=O)NC1C=CS(=O)(=O)C1)N1C(=O)/C(=C/c2cccc(Cl)c2)SC1=S (stereo unspecified)	HTR5A ag 15 | MOR-DOR ag-2 38 | HTR5A ag conf inactive
O=C(Nc1ccc(-n2cc(Cl)cn2)cc1)c1ccncc1	HTR5A ag 14.4 | MOR-DOR ag-2 18.1 | HTR5A ag conf inactive
CCOC(=O)C1(CCOC)CCN(Cc2cccc(OCc3ccccc3)c2)CC1	none
N#Cc1ccc(CN2CCN(C(=O)c3cc(C4CC4)nn3-c3ccccc3)CC2)cc1	none
Cc1ccc(-n2nnnc2SCC(=O)NCC2CCCO2)cc1C (stereo unspecified)	none (no result: CR mimetic SO)
Cc1[nH]nc(-c2ccc(OCc3cnn(-c4ccccc4)c3)c(C)c2O)c1Oc1ccccc1	HTR5A ag 22 | MOR-DOR ag-2 19 | HTR5A ag conf inactive
C=CCN(c1ccccc1)S(=O)(=O)c1cccc(C(=O)N2CCCC2)c1	HTR5A ag 15 | MOR-DOR ag-2 47 | HTR5A ag conf inactive
CS(=O)(=O)c1ccc2nc(NC(=O)CCNC(=O)c3ccc([N+](=O)[O-])cc3)sc2c1	HTR5A ag 19.6 (no result: CR mimetic SO) | MOR-DOR ag-2 inactive | HTR5A ag conf inactive
